# Results published in PubChem BioAssay (NCATS).
# Results filed as inconclusive are left out. Calls of active or inactive are those of the source. Unless noted, calls follow the shape of the dose curve; as a rule, active = well fitted curve in the direction sought with a large enough effect; inconclusive = small, poorly fitted or top-dose-only effect, or another doubt; inactive = no such curve, though single readings can be large; an effect the other way counts as inactive or inconclusive.
# Assays:
# [1] = target: Glucocorticoid receptor (Homo sapiens) (UniProt P04150); test: qHTS assay for small molecule agonists of glucocorticoid receptor signaling (AID 588532; active = well fitted curve in the direction sought with a large enough effect in the signal ratio, with a control signal flat; the % refers to the signal ratio;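 also: 100% = dexamethasone at 0.1 µM and 0% = DMSO only wells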); details: HeLa MMTV-bla, beta-lactamase ratio, agonist, 18 h; stronger effect = higher value; percent of dexamethasone control, DMSO zero
# Glucocorticoid receptor (Homo sapiens), sequence (P04150 whole entry, looked up): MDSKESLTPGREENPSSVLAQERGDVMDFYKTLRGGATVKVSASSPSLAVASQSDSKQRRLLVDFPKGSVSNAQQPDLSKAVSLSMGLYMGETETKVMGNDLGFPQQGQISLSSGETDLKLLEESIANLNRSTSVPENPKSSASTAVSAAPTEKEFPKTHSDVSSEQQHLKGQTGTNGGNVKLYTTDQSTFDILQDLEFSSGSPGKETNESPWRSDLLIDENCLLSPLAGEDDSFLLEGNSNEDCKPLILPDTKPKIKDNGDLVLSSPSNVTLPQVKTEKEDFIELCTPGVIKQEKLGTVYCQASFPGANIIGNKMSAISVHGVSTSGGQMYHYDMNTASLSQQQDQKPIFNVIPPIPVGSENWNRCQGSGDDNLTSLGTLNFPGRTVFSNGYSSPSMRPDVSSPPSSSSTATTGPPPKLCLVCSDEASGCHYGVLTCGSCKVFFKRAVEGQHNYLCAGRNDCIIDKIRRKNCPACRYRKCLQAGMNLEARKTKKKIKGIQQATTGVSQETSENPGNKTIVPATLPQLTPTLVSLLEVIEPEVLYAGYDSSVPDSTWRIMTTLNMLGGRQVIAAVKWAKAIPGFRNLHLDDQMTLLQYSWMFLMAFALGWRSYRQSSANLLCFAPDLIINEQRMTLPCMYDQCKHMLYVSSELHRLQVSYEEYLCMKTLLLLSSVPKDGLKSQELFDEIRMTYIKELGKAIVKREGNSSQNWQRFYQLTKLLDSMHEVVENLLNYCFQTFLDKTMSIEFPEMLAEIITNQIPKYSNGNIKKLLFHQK
# In short: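 HeLa GRE-bla reporter cells; 18 h compound exposure at 37 C; 2 h CCF4 loading at room temperature; fluorescence at 460 and 530 nm; EC50 by Hill equation.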
# [2] = qHTS assay for small molecule antagonists of peroxisome proliferator-activated receptor delta signaling (AID 588535); details: HEK293T PPARd-UAS-bla, beta-lactamase FRET ratio, 18 h; 460 nm channel;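 also: cells co-treated with a PPAR-delta agonist as stimulator during compound exposure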
# In short: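 Beta-lactamase reporter read-out (405 nm excitation, 460/530 nm emission) after CCF4 loading for 2 hrs at RT. HEK293T PPAR-delta-UAS-bla cells, 2% charcoal/dextran FBS, compounds for 18 hrs at 37 C. Hill fit gave IC50 and efficacy.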
# [3] = target: Peroxisome proliferator-activated receptor gamma (Homo sapiens) (UniProt P37231); test: qHTS assay for small molecule agonists of peroxisome proliferator-activated receptor gamma signaling (AID 588536; active = well fitted curve in the direction sought with a large enough effect in the signal ratio, with a control signal flat, not every such curve was filed as active; the % refers to the signal ratio;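 also: 0% = DMSO basal wells and 100% = rosiglitazone at 2 µM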); details: HEK293 PPARg-UAS-bla, beta-lactamase ratio, 16 h, percent of rosiglitazone response, DMSO as zero; series mostly up to 76.7 µM
# Peroxisome proliferator-activated receptor gamma (Homo sapiens), sequence (P37231 whole entry, looked up): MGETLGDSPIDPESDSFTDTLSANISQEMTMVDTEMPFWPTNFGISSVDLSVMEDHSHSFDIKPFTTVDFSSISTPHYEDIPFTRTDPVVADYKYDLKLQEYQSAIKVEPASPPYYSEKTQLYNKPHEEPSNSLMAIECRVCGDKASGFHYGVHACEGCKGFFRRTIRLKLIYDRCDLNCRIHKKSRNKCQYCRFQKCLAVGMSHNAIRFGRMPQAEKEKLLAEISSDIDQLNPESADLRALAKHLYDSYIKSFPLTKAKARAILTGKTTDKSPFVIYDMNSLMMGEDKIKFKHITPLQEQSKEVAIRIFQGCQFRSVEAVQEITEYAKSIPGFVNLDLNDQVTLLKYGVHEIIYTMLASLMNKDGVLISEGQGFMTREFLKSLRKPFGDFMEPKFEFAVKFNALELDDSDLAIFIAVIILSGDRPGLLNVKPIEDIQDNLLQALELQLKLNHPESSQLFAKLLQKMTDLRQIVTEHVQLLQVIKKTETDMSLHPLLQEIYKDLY
# In short: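 This is an agonist-mode beta-lactamase reporter assay in HEK293 PPAR-gamma-UAS-bla cells with 1% charcoal/dextran FBS. Compound titrations ran 16 h at 37 C before CCF4 detection. EC50 and efficacy are Hill fits scaled to 2 uM rosiglitazone (100%) and DMSO basal.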
# [4] = target: Peroxisome proliferator-activated receptor gamma (Homo sapiens) (UniProt P37231); test: qHTS assay for small molecule antagonists of peroxisome proliferator-activated receptor gamma signaling (AID 588537; active = well fitted inhibition curve with a large enough effect in the signal ratio, with a control signal flat, not every such curve was filed as active; the % refers to the signal ratio;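 also: reporter cells co-stimulated with 50 nM rosiglitazone agonist during compound treatment; % of control where 0% means no effect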); details: HEK293 PPARg-UAS-bla, beta-lactamase ratio, antagonist mode; series mostly up to 76.8 µM
# In short: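 Read-out: CCF4 fluorescence (ex 405, em 460/530 nm) after 2 h at RT. Cells were HEK293 carrying a UAS-bla reporter and treated 16 h at 37 C with compound plus rosiglitazone (50 nM final). Normalized to rosiglitazone and DMSO.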
# [5] = qHTS assay for small molecule agonists of retinoid X receptor alpha signaling (AID 588544; calls by dose curve;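 as to activation: 0% = DMSO basal wells and 100% = reference agonist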); details: HEK293T RXRa-UAS-bla, beta-lactamase reporter, 18 h; 530 nm emission
# [6] = target: Retinoic acid receptor RXR-alpha (Homo sapiens) (UniProt P19793); test: as above; details: HEK293T RXRa-UAS-bla, beta-lactamase reporter, 18 h; series mostly up to 76.7 µM
# Retinoic acid receptor RXR-alpha (Homo sapiens), sequence (P19793 whole entry, looked up): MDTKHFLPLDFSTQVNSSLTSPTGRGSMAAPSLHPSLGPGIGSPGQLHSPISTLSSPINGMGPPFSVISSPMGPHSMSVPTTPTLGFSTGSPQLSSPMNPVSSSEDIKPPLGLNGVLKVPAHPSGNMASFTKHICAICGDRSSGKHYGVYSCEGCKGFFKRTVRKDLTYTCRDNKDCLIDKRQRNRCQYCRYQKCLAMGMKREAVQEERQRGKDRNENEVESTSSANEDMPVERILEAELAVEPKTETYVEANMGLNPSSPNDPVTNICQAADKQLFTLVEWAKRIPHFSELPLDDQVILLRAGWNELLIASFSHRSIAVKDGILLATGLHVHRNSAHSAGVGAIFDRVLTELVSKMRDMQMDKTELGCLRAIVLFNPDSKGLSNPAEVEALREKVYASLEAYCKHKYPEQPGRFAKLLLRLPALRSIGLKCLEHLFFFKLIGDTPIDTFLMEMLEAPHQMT
# [7] = target: Thyroid hormone receptor beta (Homo sapiens) (UniProt P10828); test: qHTS assay for small molecule agonists of thyroid hormone receptor beta signaling (AID 588545; calls by dose curve); details: TR-UAS-bla GripTite HEK 293, beta-lactamase ratio, agonist mode, 18 h; series mostly up to 76.7 µM
# Thyroid hormone receptor beta (Homo sapiens), sequence (P10828 whole entry, looked up): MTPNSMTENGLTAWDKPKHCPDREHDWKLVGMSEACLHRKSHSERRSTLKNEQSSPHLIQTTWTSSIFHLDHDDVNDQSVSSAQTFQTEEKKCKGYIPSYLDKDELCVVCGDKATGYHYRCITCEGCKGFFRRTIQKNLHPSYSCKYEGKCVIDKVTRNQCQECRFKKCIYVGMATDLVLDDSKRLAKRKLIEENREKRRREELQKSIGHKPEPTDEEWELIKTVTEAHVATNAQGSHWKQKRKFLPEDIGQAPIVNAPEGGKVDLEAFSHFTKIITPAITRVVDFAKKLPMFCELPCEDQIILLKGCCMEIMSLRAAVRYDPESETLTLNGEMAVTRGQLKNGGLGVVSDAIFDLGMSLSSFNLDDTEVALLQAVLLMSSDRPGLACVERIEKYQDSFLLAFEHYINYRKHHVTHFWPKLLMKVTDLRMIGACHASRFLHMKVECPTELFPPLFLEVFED
# In short: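 Agonist activity was read as beta-lactamase CCF4 fluorescence (405 ex, 460/530 em), scaled between DMSO (0%) and 10 nM T3 (100%), then Hill-fitted for EC50 and efficacy. HEK 293 TR-UAS-bla cells in 2% charcoal/dextran FBS medium were exposed 18 h at 37 C.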
# [8] = qHTS assay for small molecule antagonists of retinoid X receptor alpha signaling (AID 588546; active = well fitted inhibition curve with a large enough effect in the signal ratio, with a control signal flat, not every such curve was filed as active; the % refers to the signal ratio;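 also: cells stimulated with 9-cis-retinoic acid as agonist; % is scaled to controls: 0 for no effect and ±100 for the full control effect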); details: HEK293T RXRa-UAS-bla, beta-lactamase ratio, antagonist mode; measured here: W530 green channel, cytotoxicity proxy
# In short: (§1)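 Beta-lactamase reporter inhibition, read as CCF4 fluorescence ratio (ex 405, em 460/530 nm) after 2 h at RT. HEK293T UAS-bla cells, 2500/well, were stimulated with 9-cis-RA at 500 or 100 nM final alongside test compound for 18 h at 37 C.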
# [9] = target: Retinoic acid receptor RXR-alpha (Homo sapiens) (UniProt P19793); test: as above; details: HEK293T RXRa-UAS-bla, beta-lactamase ratio, antagonist mode
# In short: as §1
# [10] = qHTS assay for small molecule activators of the p53 signaling pathway (AID 651743; active = well fitted activation curve with a large enough effect in the signal ratio, not every such curve was filed as active; the % refers to the signal ratio; also: % of control where 0% means no effect); details: HCT-116 p53RE-bla, beta-lactamase FRET ratio, 16 h; activation: stronger effect = higher value
# In short: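 Reporter: beta-lactamase driven by p53 response elements, stably integrated in HCT-116 cells. Cells seeded at 4,000/well, 5 h preincubation, compound (DMSO) 16 h at 37 C; B/G FRET substrate 2 h RT; fluorescence intensity read.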
# [11] = qHTS assay for environmental chemicals that activate the Aryl hydrocarbon Receptor (AhR) signaling pathway (AID 651777); details: 1A2-DRE human hepatoma cells, luciferase, 24 h; activation: stronger effect = higher value; also: % of control where 0% means no effect; nearly all actives have a fitted effect of over 15% in size
# In short: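 AhR activation is scored as a rise in luciferase from a stable DRE–CYP1A2 promoter construct in human hepatoma cells. Treatment lasts 24 hr at 37 C; detection uses One-Glo after 30 min at room temperature.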
# [12] = target: Peroxisome proliferator-activated receptor alpha (Homo sapiens) (UniProt Q07869); test: qHTS assay for small molecule agonists of the peroxisome proliferator-activated receptor alpha (PPARalpha) signaling pathway (AID 651778); details: PathHunter PPARalpha complementation, chemiluminescence, 6 h; max response: stronger effect = higher value; also: % of control where 0% means no effect
# Peroxisome proliferator-activated receptor alpha (Homo sapiens), sequence (Q07869 whole entry, looked up, the tested form may be a part): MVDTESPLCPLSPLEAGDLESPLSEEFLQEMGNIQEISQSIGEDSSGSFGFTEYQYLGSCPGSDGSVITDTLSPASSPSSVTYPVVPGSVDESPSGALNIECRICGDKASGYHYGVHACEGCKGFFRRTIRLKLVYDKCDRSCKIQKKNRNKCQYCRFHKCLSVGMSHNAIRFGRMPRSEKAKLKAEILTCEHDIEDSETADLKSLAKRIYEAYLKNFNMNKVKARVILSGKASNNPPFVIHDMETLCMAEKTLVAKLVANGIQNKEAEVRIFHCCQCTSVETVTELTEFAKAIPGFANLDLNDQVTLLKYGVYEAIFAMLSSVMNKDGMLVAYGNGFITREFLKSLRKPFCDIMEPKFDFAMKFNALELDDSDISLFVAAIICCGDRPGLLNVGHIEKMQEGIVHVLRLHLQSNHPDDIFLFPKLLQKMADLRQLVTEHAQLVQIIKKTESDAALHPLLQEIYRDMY
# In short: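 Enzyme-fragment complementation assay in which ligand-bound PPARalpha translocates and forms an active enzyme that generates chemiluminescence. Cells were plated overnight, exposed to compound for 6 hr at 37 C, and then given detection reagent for 60 min at room temperature.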
# [13] = qHTS assay for small molecule agonists of the antioxidant response element (ARE) signaling pathway measured by Nrf2-dependant transcriptional activity (AID 720636; active = well fitted curve in the direction sought with a large enough effect in the repeat runs; an effect the other way counts as inactive or inconclusive;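 also: HepG2 cells with an ARE-driven luciferase reporter; % of control where 0% means no effect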); details: ARE-luc HepG2, Nrf2 luciferase reporter, 16 h; series mostly up to 92.4 µM
# In short: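 First, ARE-luc HepG2 cells attached for 6 hr at 37 C in 1% dialyzed FBS medium. Next, compound or DMSO was added and incubated 16 hr. Finally, ONE-Glo reagent was added and luminescence measured after 30 min.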
# [14] = qHTS assay for small molecule agonists of the antioxidant response element (ARE) signaling pathway measured by Nrf2-dependant transcriptional activity - cell viability counter screen (AID 720653; active = well fitted curve in the direction sought with a large enough effect in the repeat runs; an effect the other way counts as inactive or inconclusive; also: % is scaled to controls: 0 for no effect and ±100 for the full control effect); details: ARE-bla HepG2 viability, CellTiter-Glo ATP luminescence, 16 h; max response: stronger effect = lower value
# In short: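 ARE-bla HepG2 cells treated with compounds for 16 h at 37C; this counter screen measures viability as intracellular ATP by CellTiter-Glo luminescence after 30 min at room temperature.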
# [15] = qHTS assay for cell viability of HEK293 cells (AID 743288); details: ATP luminescence (CellTiter-Glo), 18 h; max response: stronger effect = lower value; also: % is scaled to controls: 0 for no effect and ±100 for the full control effect; nearly all actives have a fitted effect of over 50% in size
# In short: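 Quantitative high-throughput screen: compounds were pinned onto parental HEK293 cells (2,000 per well) after a minimum 5 h settling at 37 C, incubated 18 h at 37 C, and intracellular ATP measured by luciferase luminescence.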
# [16] = qHTS assay for cell viability of the p53RE-bla HCT-116 cell line (AID 743292); details: p53RE-bla HCT-116 viability, ATP luminescence, 16 h; series mostly up to 95 µM; also: % is scaled to controls: 0 for no effect and ±100 for the full control effect; nearly all actives have a fitted effect of over 55% in size
# In short: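 Quantitative high-throughput format: compounds in DMSO were pinned onto p53RE-bla HCT-116 cells (4,000/well) and incubated 16 h at 37 C. Total intracellular ATP, read by CellTiter-Glo luminescence, reflects viable cell number.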
# [17] = target: Nuclear receptor subfamily 1 group I member 2 (Rattus norvegicus) (UniProt Q9R1A7); test: qHTS assay for small molecule activators of the rat pregnane X receptor (rPXR) signaling pathway (AID 651751; call rule not given here; also: 0% is about no effect); details: rPXR reporter cells, luciferase (One-Glo), 24 h
# Nuclear receptor subfamily 1 group I member 2 (Rattus norvegicus), sequence (Q9R1A7 whole entry, looked up): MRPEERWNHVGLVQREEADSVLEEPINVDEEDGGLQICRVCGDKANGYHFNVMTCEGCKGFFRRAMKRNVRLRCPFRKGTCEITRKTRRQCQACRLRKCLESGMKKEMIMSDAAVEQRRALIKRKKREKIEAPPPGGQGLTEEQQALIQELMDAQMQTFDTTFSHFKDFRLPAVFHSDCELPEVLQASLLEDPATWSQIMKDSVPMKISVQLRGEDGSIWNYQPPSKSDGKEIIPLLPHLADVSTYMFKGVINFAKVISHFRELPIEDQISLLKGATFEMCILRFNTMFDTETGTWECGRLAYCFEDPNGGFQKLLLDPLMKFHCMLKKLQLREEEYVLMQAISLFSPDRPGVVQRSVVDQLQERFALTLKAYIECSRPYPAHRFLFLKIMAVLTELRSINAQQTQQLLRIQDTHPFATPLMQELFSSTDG
# [18] = qHTS assay for small molecule activators of the human pregnane X receptor (PXR) signaling pathway (AID 720659; call rule not given here; also: 0% is about no effect); details: DPX-2 HepG2 CYP3A4-luciferase, 24 h; series mostly up to 92.3 µM
# [19] = target: Thyroid hormone receptor beta (Homo sapiens) (UniProt P10828); test: qHTS assay for small molecule antagonists of thyroid hormone receptor beta signaling (AID 588547; active = well fitted inhibition curve with a large enough effect in the signal ratio, with a control signal flat, not every such curve was filed as active; the % refers to the signal ratio;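 also: cells stimulated with 0.4 nM T3 agonist during compound exposure; % is scaled to controls: 0 for no effect and ±100 for the full control effect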); details: TR-UAS-bla HEK293, beta-lactamase ratio, antagonist mode, 18 h
# In short: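 TR-UAS-bla GripTite HEK293 cells in 2% charcoal/dextran FBS medium; compounds 0.59 nM to 92 uM with T3 at 0.4nM final, 18 h at 37 C. Beta-lactamase read by CCF4 fluorescence (460/530 nm); Hill fits gave IC50 and efficacy.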
# [20] = qHTS assay for small molecule activators of the nuclear factor-kappa B (NF-kB) signaling pathway (AID 651749; active = well fitted activation curve with a large enough effect in the signal ratio; the % refers to the signal ratio; also: % of control where 0% means no effect); details: NF-kB-bla ME-180 cells, beta-lactamase FRET ratio, 16 h; activation: stronger effect = higher value
# In short: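 NF-kB-bla ME-180 cells, 2,000/well; 23 nL compound or DMSO pinned; 16 hr, 37C/5% CO2; beta-lactamase FRET read-out.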
SMILES,activation [1],max response [2] [%],outcome [3],Potency [4],max response [5] [%],Potency [6],Potency [7],max response [8] [%],max response [9],activation [10],activation [11],max response [12],Potency [13],max response [14],max response [15],Potency [16],max response [17],outcome [18],activity change % (negative = inhibition) [19],activation [20]
C=CCCCCCCCCCCCC,9.05% (inactive),14.9,inactive,inactive,-6.65,inactive,inactive,-3.7,10.9% (inactive),-3% (inactive),0.249% (inactive),-1.61% (inactive),inactive,1.55% (inactive),5.27% (inactive),inactive,1.46% (inactive),inactive,–,–
CN(C)CCOCCN(C)C,11.4% (inactive),2.82,inactive,inactive,1.75,inactive,inactive,-5.51,-8.75% (inactive),-2.29% (inactive),-2.36% (inactive),-0.21% (inactive),inactive,–,-5.76% (inactive),inactive,0.876% (inactive),inactive,-4.05% (inactive),0.657% (inactive)
C1CCC2(CCCCO2)OC1,-8.41% (inactive),51.5,inactive,–,-20.2,inactive,inactive,-9.54,-3.1% (inactive),–,0.829% (inactive),0.092% (inactive),–,2.39% (inactive),3.07% (inactive),–,-2.06% (inactive),inactive,7.84% (inactive),–
CC1(C)C(=O)N(Br)C(=O)N1Br,5.17% (inactive),-25.7,inactive,inactive,-13.9,inactive,inactive,-0.87,-10.9% (inactive),-3.66% (inactive),1.3% (inactive),-2.02% (inactive),inactive,-10.4% (inactive),-3.78% (inactive),inactive,-0.134% (inactive),inactive,6.14% (inactive),–
C1=C/CC/C=C/CC/C=C/CC/1,2.01% (inactive),18.8,inactive,inactive,–,–,inactive,5.63,-14.4% (inactive),–,–,0.0417% (inactive),inactive,-8.56% (inactive),-8.62% (inactive),inactive,13.1% (inactive),inactive,0.305% (inactive),0.104% (inactive)
Cc1ccc(S(=O)(=O)C(I)I)cc1,–,–,–,–,-69.8,inactive,–,–,–,4.66% (inactive),-11.1% (inactive),–,inactive,–,–,–,–,inactive,–,-6% (inactive)
